# Lassa entry inh: Lassa virus entry inhibition; Lassa virus pseudotype entry inhibition, cell reporter; Potency, µM (series often up to 37.9 µM), most hits filed as inhibitors; 300,000 tested, 1.2% active; calls by dose curve; tested in HEK293 cells; also: nearly all actives have a fitted effect of over 50% in size
# Marburg entry inh: blocks Marburg virus binding to or entry into cells | 300,000 tested, 1.8% active | Potency, µM (top dose mostly 37.8 µM), most hits filed as inhibitors | Marburg virus pseudotyped entry inhibition, cell reporter; calls by dose curve; tested in HEK293 cells
# Shiga toxin inh: Shiga toxin inhibition; 290,000 tested, 9.2% active; Vero cells, Shiga toxin protein synthesis inhibition reporter; inhibition, % at 38.7 µM; AID 2315; in the data active = inhibition mostly above about 28%, no sharp cut-off; inactive = mostly below about 43%
# CHX counter: counter-screen for Shiga toxin inhibitors: cycloheximide protein synthesis inhibition. cell reporter, cycloheximide protein synthesis inhibition counterscreen. 300,000 tested, 12% active. AID 2314. max response, %; in the data active = max response mostly above about 13%, no sharp cut-off; inactive = mostly below about 14%; also: read at 38.3 µM for the half of the compounds with a filed dose
# A number is an active result; - = inactive; ? = inconclusive; . = no result given; ! = a repeat was not active. The list is not random: actives were taken first. Their share in the collection is about 12%.
SMILES,Lassa entry inh,Marburg entry inh,Shiga toxin inh,CHX counter
CCn1cc(C(=O)NCc2ccccc2Cl)c(=O)c2cc(S(=O)(=O)N3CCc4ccccc4C3)ccc21,-,-,.,.
Cc1ccc(NC(=O)c2ccc(OCC3CCCO3)cc2)c(C)c1 (stereo not drawn),-,-,-,-
COc1ccc2c(=O)c(-c3ccccc3)c(C)oc2c1,-,?,34.3,-
Fc1cccc(F)c1-n1c(CN2CCOCC2)csc1=S,.,.,-,-
CCOc1ccc(S(=O)(=O)Nc2nc3ccc(OC)cc3s2)cc1,-,-,-,-
Cc1ccc(-c2csc(NC(=O)COC(=O)c3cccc(S(=O)(=O)N4CCOCC4)c3)n2)cc1,-,?,131,22
COc1ccc(CCNS(=O)(=O)c2ccc(-n3cnnn3)cc2)cc1OC,-,-,-,-
CCc1cccc(NC(=O)CN2C(=O)COc3ccc(S(=O)(=O)N4CCC(C)CC4)cc32)c1,-,.,.,.
CCOc1ccc2nc(N(Cc3cccnc3)C(=O)c3ccc4c(c3)OCCO4)sc2c1,-,.,.,.
CCn1ncc(Cl)c1C(=O)Nc1ccncc1,-,-,-,-
COc1ccc(CNC(=O)Cc2csc3nc(-c4ccc(F)cc4)cn23)cc1,-,.,.,.
CN1CCN(c2nc(-c3ccc(C(C)(C)C)cc3)nc3ccccc23)CC1,.,.,59,57
CC1CCCCN1S(=O)(=O)c1ccc(C(=O)Nc2nnc(-c3ccccc3Cl)o2)cc1 (stereo not drawn),?,13µM,-,-
COCCCN1CC(=O)N2Cc3[nH]c4ccccc4c3C[C@H]2C1=O,.,.,-,-
O=C(c1ccc(Br)cc1)c1cc2ccc(O)cc2oc1=O,-,-,-,-
O=C(CCNS(=O)(=O)c1ccc2c(c1)CCC(=O)N2)Nc1ccc2c(c1)OCCO2,-,-,55.6,29.4
CC1=C(C(=O)Nc2cccc(C(F)(F)F)c2)C2(CCCCCC2)OC1=O,-,.,.,.
O=[N+]([O-])c1cccc(/C=N/Nc2cc(Cl)nc(-c3ccccc3)n2)c1,10µM,-,-,-
O=C(c1ccc(F)cc1)N1CCCC(c2ccccc2)C1 (stereo not drawn),-,-,-,-
CC(=O)N1c2ccc(S(=O)(=O)N3CCCCCC3)cc2CC1C(=O)NC(C)C (stereo not drawn),-,.,.,.
O=C1NC(c2ccccc2)=N/C1=C/c1ccco1,?,?,72,39
COc1ccc(-c2nnc(NC(=O)c3ccc(S(=O)(=O)N4COCC4(C)C)cc3)o2)cc1,?,?,-,-
CCNc1nc(-c2cc(C)n(Cc3ccco3)c2C)cs1,-,?,104,53
Cc1ccc(S(=O)(=O)/N=C(/c2ccccc2)N2CCOCC2)c(C)c1,-,?,-,-
CCOC(=O)c1c(C)n(Cc2ccc(F)cc2)c2ccc(O)cc12,.,.,-,-
SMILES,Lassa entry inh,Marburg entry inh,Shiga toxin inh,CHX counter
COCc1nn2c(N)c(C#N)cnc2c1-c1ccccc1,-,-,-,-
Cc1ccc(C(=O)n2c(-c3ccccc3)cnc2SCC(=O)Nc2ccccc2)cc1,-,?,-,15.1
COc1ccc(C(=O)C2CCCN(Cc3ccc(Sc4nncn4C)o3)C2)cc1F (stereo not drawn),-,-,-,-
COc1ccc(NC(=O)c2cc(Br)c(Br)s2)cn1,.,-,91.0,24.3
CN(C(=O)CSc1nc2ccc(NC(=O)COc3ccccc3Cl)cc2s1)c1ccccc1,-,-,.,.
O=C1CN(C(=O)c2ccc(S(=O)(=O)N3CCCCC3)cc2)C(c2ccc(F)cc2)c2cc(Cl)ccc2N1 (stereo not drawn),?,8.9µM,.,.
CCN1C(=O)C=CC1=O,-,28µM!,.,.
O=C(Nc1cccc(NC(=O)c2ccc(-c3cccc(Br)c3)o2)c1)c1ccco1,-,?,73,58
COc1ccc(CN2C(=O)N(c3ccc(C)cc3)C(=O)C2CC(=O)Nc2ccccc2)cc1OC (stereo not drawn),-,-,.,.
CN(C)/C=N/c1sc2c(c1C#N)CCCCC2,-,?,20.0,56.5
CCc1ccc(OCC(=O)O/N=C(\N)c2ccncc2)cc1,?,?,76.1,62.1
CNS(=O)(=O)c1ccc(Cl)nc1,-,-,-,-
CC(=O)Nc1ccc(Nc2cc(C)nc3c(-c4ccc(Cl)cc4)cnn23)cc1,?,?,35.7,52.4
COc1ccc(C2Nc3ccccc3C(=O)N2c2ccc(C)cc2)cc1Cn1nc(C)c([N+](=O)[O-])c1C (stereo not drawn),-,?,-,47
Cc1cc(NCCN2CCOCC2)n2nc(C)c(-c3ccc(Cl)cc3)c2n1,?,?,-,-
Cc1ccccc1-c1nnn(CC(=O)Nc2ccc3c(c2)OCCO3)n1,-,-,141,58
Cc1cccc(NC(=O)c2ccc([N+](=O)[O-])s2)n1,.,.,61.4,60.6
Cc1ccc(C2C(C#N)=C(N)Oc3cc(C)oc(=O)c32)o1 (stereo not drawn),.,.,-,-
O=C(O)C1C2CCC(C2)C1C(=O)N1CCCC1 (stereo not drawn),-,-,-,-
CCCCCCC#Cc1ccc2c(c1)COc1c3ccccc3nn1-2,.,.,-,-
COc1ccc2nc(N3CCCC(C(=O)NCCCN4C(C)CCCC4C)C3)sc2c1 (stereo not drawn),?,?,-,20.2
CCOC(=O)c1cccc(COC(=O)c2cccc(-c3nnc(-c4ccccc4)o3)c2)c1,?,?,78,46
COc1ccc(NC(=O)C2CCCN(c3nccc(C)n3)C2)cc1 (stereo not drawn),-,?,-,-
CCOC(=O)NC(=O)CSc1nnc(C2CC2)n1Cc1ccco1,-,-,-,-
O=C(NNC(=O)c1cnccn1)c1ccc(Cl)cc1,?,?,-,22
SMILES,Lassa entry inh,Marburg entry inh,Shiga toxin inh,CHX counter
CCOC(=O)/C=C/c1ccc2oc3ccccc3c(=O)c2c1,.,.,76,49
CCOC(=O)N1CCN(Cc2nc(-c3cccc(C)c3)no2)CC1,?,-,-,-
CCCCCC/C=N/Nc1nnc(Cc2ccccc2)c(=O)[nH]1,-,-,-,-
COC(=O)CC1Oc2ccc(F)cc2-n2cc(-c3ccc(Cl)cc3)nc21 (stereo not drawn),-,-,.,.
CC(=O)N1C(=O)NC(C)=C(C#N)C1c1ccccc1 (stereo not drawn),.,-,.,.
COc1ccccc1C(=O)Nc1cc2ccccc2oc1=O,-,?,43,19
Cc1cccc(NC(=O)CSc2cc(C)c3ccccc3n2)c1,?,2.2µM,.,.
O=C(Nc1cccnc1)c1ccc(-c2ccc(Cl)cc2)o1,-,-,72.5,66.1
COc1cccc(N2CCN(C(=O)c3ccc4nc(N5CCC(C)CC5)sc4c3)CC2)c1,?,?,117,64
COc1ccc2c(c1)CC/C(=C/c1ccncc1)C2=O,-,?,-,32
N#Cc1cnc(SCC(=O)NNC(=O)COc2cccc3ccccc23)nc1N,-,-,-,-
COC(=O)c1sc2cnccc2c1N,-,-,-,-
Cc1ccc(C(=O)NCC(=O)OCc2c(F)cccc2Cl)s1,?,-,.,.
FC(F)(Cl)c1nnc2ccc(Sc3ccccn3)nn12,-,-,-,-
Cc1cc2ncn(C(=O)N3CCC(C)CC3)c2cc1C,?,-,67,28

# Assay outcomes: PubChem, National Center for Advancing Translational Sciences (NCATS)
